Calls of active or inactive are those of the source. Rule for the calls: active = hit-call score of the fitted dose curve at least 0.9, where 1 is the maximum; inactive = score below 0.9.
What was measured:
[1] = read-out: TIMP metallopeptidase inhibitor 1 (TIMP1), TIMP1 (gene 7076); test: BSK_hDFCGF_TIMP1: BioMAP Diversity Plus: hDFCGF Assay for TIMP metallopeptidase inhibitor 1 (TIMP1) Biomarker Activity (AID 2283062); conditions: primary human foreskin fibroblasts; actives raise or lower the signal
How it was run: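 Bidirectional curve fitting against DMSO baseline yielded this endpoint, based on ELISA detection of TIMP-1 in primary human foreskin fibroblasts exposed to compound for 24 h.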

[2] = read-out: Monokine induced gamma interferon (MIG), CXCL9 (gene 4283); test: BSK_hDFCGF_MIG: BioMAP Diversity Plus: hDFCGF Assay for Monokine induced gamma interferon (MIG) Biomarker Activity (AID 2283063); conditions: primary human foreskin fibroblasts; actives raise or lower the signal
How it was run: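 Endpoint derived by bidirectional fitting relative to DMSO; MIG quantified via ELISA in primary human foreskin fibroblasts harvested 24 h after dosing.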

[3] = read-out: Matrix Metallopeptidase 1 (MMP1), MMP1 (gene 4312); test: BSK_hDFCGF_MMP1: BioMAP Diversity Plus: hDFCGF Assay for Matrix Metallopeptidase 1 (MMP1) Biomarker Activity (AID 2283064); conditions: primary human foreskin fibroblasts; actives raise or lower the signal
How it was run: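 Primary human foreskin fibroblasts exposed to chemicals for 24 h; MMP1 measured by ELISA. Cytotoxicity tracked by SRB staining in parallel cultures; bidirectional fit relative to DMSO.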

[4] = read-out: Plasminogen activator inhibitor-1 (PAI1), SERPINE1 (gene 5054); test: BSK_hDFCGF_PAI1: BioMAP Diversity Plus: hDFCGF Assay for Plasminogen activator inhibitor-1 (PAI1) Biomarker Activity (AID 2283066); conditions: primary human foreskin fibroblasts; actives raise or lower the signal
How it was run: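 PAI-1 levels, determined by ELISA, served as the endpoint in human foreskin fibroblast cultures exposed to compound for 24 h, with DMSO as baseline.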

[5] = read-out: Intercellular Adhesion Molecule 1 (ICAM1), ICAM1 (gene 3383); test: BSK_KF3CT_ICAM1: BioMAP Diversity Plus: KF3CT Assay for Intercellular Adhesion Molecule 1 (ICAM1) Biomarker Activity (AID 2283067); conditions: primary human keratinocytes with fibroblasts; actives raise or lower the signal
How it was run: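 Bidirectional curve fitting against a DMSO baseline was applied to ICAM-1 ELISA signal from primary human skin co-cultures harvested 24 h after treatment, with SRB staining of parallel wells for overt cytotoxicity.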

[6] = read-out: Interferon-gamma inducible Protein 10 (IP10), CXCL10 (gene 3627); test: BSK_KF3CT_IP10: BioMAP Diversity Plus: KF3CT Assay for Interferon-gamma inducible Protein 10 (IP10) Biomarker Activity (AID 2283068); conditions: primary human keratinocytes with fibroblasts; actives raise or lower the signal
How it was run: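 ELISA read-out of IP-10 after 24 h chemical dosing of human skin primary co-culture (keratinocytes, foreskin fibroblasts). Gain or loss of signal relative to DMSO, bidirectional curve fit.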

[7] = BSK_KF3CT_SRB: Viability Assessment in the BioMAP Diversity Plus: KF3CT Assay (AID 2283069); conditions: primary human keratinocytes with fibroblasts;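 note: total protein by sulforhodamine B staining as a cytotoxicity measure; read 24 h after compound addition; fitted for both signal gain and loss against DMSO baseline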
How it was run: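 Human keratinocyte and foreskin fibroblast co-culture exposed to chemical for 24 h. Total protein measured in parallel cultures by 0.1% sulforhodamine B staining after 10% TCA fixation, read at 560 nm; bidirectional fit relative to DMSO.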

[8] = read-out: Interleukin-1 alpha (IL1a), IL1A (gene 3552); test: BSK_KF3CT_IL1a: BioMAP Diversity Plus: KF3CT Assay for Interleukin-1 alpha (IL1a) Biomarker Activity (AID 2283070); conditions: primary human keratinocytes with fibroblasts; actives raise or lower the signal
How it was run: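 Primary human keratinocyte plus foreskin fibroblast co-culture, dosed and measured at 24 h in 96-well plates. IL-1a level quantified by ELISA; bidirectional fit relative to DMSO.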

[9] = read-out: TIMP metallopeptidase inhibitor 2 (TIMP2), TIMP2 (gene 7077); test: BSK_KF3CT_TIMP2: BioMAP Diversity Plus: KF3CT Assay for TIMP metallopeptidase inhibitor 2 (TIMP2) Biomarker Activity (AID 2283071); conditions: primary human keratinocytes with fibroblasts; actives raise or lower the signal
How it was run: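 Keratinocyte–fibroblast co-culture, 24 h exposure; TIMP-2 ELISA, DMSO-normalised bidirectional fit. Parallel SRB (0.1%, TCA-fixed, 560 nm) total-protein staining gauges cytotoxicity.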

[10] = read-out: C-C motif chemokine 2 (Homo sapiens) (UniProt P13500); test: BSK_KF3CT_MCP1: BioMAP Diversity Plus: KF3CT Assay for Monocyte Chemoattractant Protein 1 (MCP1/CCL2) Biomarker Activity (AID 2283073); conditions: primary human keratinocytes with fibroblasts; actives raise or lower the signal
How it was run: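 Biomarker MCP-1 is measured by ELISA in primary human keratinocytes co-cultured with foreskin fibroblasts, 24 h after chemical treatment; DMSO serves as the negative control and activity baseline.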

[11] = read-out: Matrix Metallopeptidase 9 (MMP9), MMP9 (gene 4318); test: BSK_KF3CT_MMP9: BioMAP Diversity Plus: KF3CT Assay for Matrix Metallopeptidase 9 (MMP9) Biomarker Activity (AID 2283074); conditions: primary human keratinocytes with fibroblasts; actives raise or lower the signal
How it was run: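 Human keratinocyte and foreskin fibroblast co-culture exposed to chemicals for 24 h; MMP9 biomarker measured by ELISA, bidirectional fitting relative to DMSO; cytotoxicity tracked by SRB total protein staining in parallel cultures.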

[12] = read-out: urokinase plasminogen activator (uPA), PLAU (gene 5328); test: BSK_KF3CT_uPA: BioMAP Diversity Plus: KF3CT Assay for urokinase plasminogen activator (uPA) Biomarker Activity (AID 2283075); conditions: primary human keratinocytes with fibroblasts; actives raise or lower the signal
How it was run: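 Primary human keratinocyte/foreskin fibroblast co-culture exposed to chemical; uPA measured by ELISA at 24 h. Bidirectional fit versus DMSO, with parallel SRB total-protein staining for cytotoxicity.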

[13] = read-out: CD40, CD40 (gene 958); test: BSK_LPS_CD40: BioMAP Diversity Plus: LPS Assay for CD40 Biomarker Activity (AID 2283076); conditions: primary human HUVEC with PBMC; actives raise or lower the signal
How it was run: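 Using a multiplexed primary human co-culture (umbilical vein endothelium plus PBMC), CD40 was read by ELISA 24 h after dosing, with cytotoxicity tracked by sulforhodamine B staining of parallel cultures and activity fitted bidirectionally versus DMSO.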

[14] = read-out: E-selectin (Homo sapiens) (UniProt P16581); test: BSK_LPS_Eselectin: BioMAP Diversity Plus: LPS Assay for Eselectin Biomarker Activity (AID 2283077); conditions: primary human HUVEC with PBMC; actives raise or lower the signal
How it was run: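 Dose chemical onto LPS-driven HUVEC/PBMC co-culture; after 24 h, run ELISA for E-selectin; fit up- and down-going responses relative to DMSO control.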

[15] = read-out: Interleukin-8 (IL8), CXCL8 (gene 3576); test: BSK_LPS_IL8: BioMAP Diversity Plus: LPS Assay for Interleukin-8 (IL8) Biomarker Activity (AID 2283078); conditions: primary human HUVEC with PBMC; actives raise or lower the signal
How it was run: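 In this LPS system, chemical-treated human umbilical vein endothelium/PBMC co-cultures were harvested at 24 h for IL-8 ELISA.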

[16] = BSK_LPS_SRB: Viability Assessment in the BioMAP Diversity Plus: LPS Assay (AID 2283079); conditions: primary human HUVEC with PBMC;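 note: total protein by sulforhodamine B absorbance as a cytotoxicity measure; measured one day after compound addition; fitted in both directions against DMSO so loss or gain of signal counts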
How it was run: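 Cytotoxicity endpoint in human endothelial–PBMC co-culture: 24 h exposure, then SRB (0.1%) staining, 560 nm read.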

[17] = read-out: Interleukin-1 alpha (IL1a), IL1A (gene 3552); test: BSK_LPS_IL1a: BioMAP Diversity Plus: LPS Assay for Interleukin-1 alpha (IL1a) Biomarker Activity (AID 2283080); conditions: primary human HUVEC with PBMC; actives raise or lower the signal
How it was run: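 Primary human HUVEC and PBMC co-culture stimulated with LPS is dosed and harvested at 24 h. Both increases and decreases in ELISA-measured IL-1a are scored relative to DMSO.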

[18] = read-out: Monocyte Chemoattractant Protein-1 (MCP1), CCL2 (gene 6347); test: BSK_LPS_MCP1: BioMAP Diversity Plus: LPS Assay for Monocyte Chemoattractant Protein-1 (MCP1) Biomarker Activity (AID 2283081); conditions: primary human HUVEC with PBMC; actives raise or lower the signal
How it was run: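 Values derive from bidirectional fitting against DMSO of ELISA-measured MCP-1 in a human primary endothelial and mononuclear cell co-culture, 24 h after chemical addition under LPS activation.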

Measured: outcome

Sequence of E-selectin (Homo sapiens) (P16581 whole entry, looked up): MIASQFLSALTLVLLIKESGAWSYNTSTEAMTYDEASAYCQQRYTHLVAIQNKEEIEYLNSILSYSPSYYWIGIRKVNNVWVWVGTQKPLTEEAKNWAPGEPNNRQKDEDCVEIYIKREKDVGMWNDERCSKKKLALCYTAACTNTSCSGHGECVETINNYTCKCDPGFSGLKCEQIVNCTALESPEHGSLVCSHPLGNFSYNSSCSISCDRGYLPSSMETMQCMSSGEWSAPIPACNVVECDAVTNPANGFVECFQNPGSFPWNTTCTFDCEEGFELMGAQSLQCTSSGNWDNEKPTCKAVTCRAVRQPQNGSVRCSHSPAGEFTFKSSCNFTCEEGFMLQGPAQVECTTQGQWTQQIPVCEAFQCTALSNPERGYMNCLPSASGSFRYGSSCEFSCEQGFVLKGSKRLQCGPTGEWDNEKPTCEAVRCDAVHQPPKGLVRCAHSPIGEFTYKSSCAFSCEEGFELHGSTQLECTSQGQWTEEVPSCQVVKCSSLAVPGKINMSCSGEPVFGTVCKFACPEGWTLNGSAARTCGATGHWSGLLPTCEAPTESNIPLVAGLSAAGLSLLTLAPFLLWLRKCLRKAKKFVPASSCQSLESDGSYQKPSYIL

CCOC(=O)c1ccc(O)cc1
inactive: all assays above

C#C[C@]1(O)CC[C@H]2[C@@H]3CCC4=CC(=O)CC[C@@H]4[C@H]3CC[C@@]21CC
inactive: all assays above

CCCCOC(=O)C(C)Oc1ccc(Oc2ccc(C(F)(F)F)cn2)cc1 (centres undefined)
inactive: all assays above

From PubChem BioAssay (EPA / NIEHS)
